Results published in the supplement of paper PMC10849652.
About 7,900 targets were measured; listed, in parts, are those with a hit and a random draw of the rest. About 0.6% of all pairs of compound and target were hits.

Tests used:
Assay in all cases: log2 fold change, soluble protein after heating vs DMSO (PISA); higher = thermal stabilisation; K562 cells, 10 uM, 30 min; active = over 0.2 and 3.5 SD of the protein, either way, in both replicates (recomputed)
[1] = compound: C#Cc1cccc(Nc2ncnc3cc(OCCOC)c(OCCOC)cc23)c1 [erlotinib]
In short: (§1)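 K562 cells at 2×10^6 cells/mL were given 10 μM compound for 30 min. Aliquots then went through 3 min of heating across 48°C-58°C, were pooled, and were extracted in PBS with 0.5% NP-40 at 4°C, and the supernatant after 21,000xg for 90 min was quantified by TMTpro 16plex LC-MS/MS with channel sums equalised. Thermal stability relative to control samples, from duplicates, is given as log2 fold change.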

[2] = compound: C/C(=N\NC(=O)C1=CC(=CC=C1)S(=O)(=O)N2CCOCC2)/C3=C(C=CC(=C3)Cl)O
In short: as §1

[3] = compound: C1=CC(=C(C=C1Cl)C2=NC3=NC=CN=C3C(=N2)NC4=CC=NC=C4)F
In short: as §1

[4] = compound: C1=CC(=CC=C1C2=NC3=C(N2)C=C(C=C3)C(=O)N)OC4=CC=C(C=C4)Cl
In short: as §1

[5] = compound: C1=CC2=C(C=CC(=C2)/C=C\3/C(=O)NC(=NCC4=CC=CS4)S3)N=C1
In short: as §1

[6] = compound: C1=CC2=NC=CN=C2C=C1/C=C/3\C(=O)NC(=O)S3
In short: as §1

[7] = compound: C1=CC=C(C=C1)C2=NC(=C(N2)C3=CC=NC=C3)C4=CC(=C(C=C4)Cl)O
In short: as §1

[8] = compound: C1=CC=C2C(=C1)C3=NNC4=CC=CC(=C43)C2=O
In short: as §1

[9] = compound: C1CCN(C1)C(=O)NC2=CC=CC(=C2)NC3=NC=C(C(=N3)NCCC4=CN=CN4)Br
In short: as §1

[10] = compound: C1CN(CCC1(CC2=CC=C(C=C2)Cl)N)C3=NC=NC4=C3C=CN4
In short: as §1

[11] = compound: C1COCCN1CCN2C3=CC=CC=C3N=C2NC(=O)C4=CC(=CC=C4)[N+](=O)[O-] [IRAK-1-4 Inhibitor I]
In short: as §1

[12] = compound: C=CC(=O)N1CCC[C@@H](n2nc(-c3ccc(Oc4ccccc4)cc3)c3c(N)ncnc32)C1 [ibrutinib]
In short: as §1

[13] = compound: CC(=O)c1cnc2ccc(-c3cc(Cl)c(O)c(Cl)c3)nc2c1N[C@H]1CC[C@H](CN(C)C)CC1
In short: as §1

[14] = compound: CC(C)(C)Cn1c(N)nc2ccc(-c3[nH]c(C(C)(C)C)nc3-c3ccc(F)cc3)nc21 [ralimetinib]
In short: as §1

[15] = compound: CC(C)(O)CC(=O)NCCn1ccc2ncnc(Nc3ccc(Oc4cccc(C(F)(F)F)c4)c(Cl)c3)c21
In short: as §1

[16] = compound: CC(C)C1=C2N=C(C=C(N2N=C1)NCC3=CC=CC=C3)NCCCCCCN
In short: as §1

[17] = compound: CC(C)C[C@@H](C=O)NC(=O)[C@H](CC(C)C)NC(=O)[C@H](CC(C)C)NC(=O)OCc1ccccc1
In short: as §1

[18] = compound: CC(C)N(C[C@H]1O[C@@H](n2cnc3c(N)ncnc32)[C@H](O)[C@@H]1O)[C@H]1C[C@@H](CCc2nc3cc(C(C)(C)C)ccc3[nH]2)C1 [pinometostat]
In short: as §1

[19] = compound: CC1=C(C(CC(=O)N1)C2=CC=C(C=C2)C(F)(F)F)C(=O)NC3=C(C=C4C(=C3)C=NN4)F
In short: as §1

[20] = compound: CC1=C(C2=C(C=C1)C(=O)C3=CC=CC=C3N2CCCN)C
In short: as §1

Measured: log2 fold change

CERT isoform 3 (UniProt Q9Y5P4)
UniProt Q9Y5P4, sequence (Q9Y5P4 whole entry, looked up): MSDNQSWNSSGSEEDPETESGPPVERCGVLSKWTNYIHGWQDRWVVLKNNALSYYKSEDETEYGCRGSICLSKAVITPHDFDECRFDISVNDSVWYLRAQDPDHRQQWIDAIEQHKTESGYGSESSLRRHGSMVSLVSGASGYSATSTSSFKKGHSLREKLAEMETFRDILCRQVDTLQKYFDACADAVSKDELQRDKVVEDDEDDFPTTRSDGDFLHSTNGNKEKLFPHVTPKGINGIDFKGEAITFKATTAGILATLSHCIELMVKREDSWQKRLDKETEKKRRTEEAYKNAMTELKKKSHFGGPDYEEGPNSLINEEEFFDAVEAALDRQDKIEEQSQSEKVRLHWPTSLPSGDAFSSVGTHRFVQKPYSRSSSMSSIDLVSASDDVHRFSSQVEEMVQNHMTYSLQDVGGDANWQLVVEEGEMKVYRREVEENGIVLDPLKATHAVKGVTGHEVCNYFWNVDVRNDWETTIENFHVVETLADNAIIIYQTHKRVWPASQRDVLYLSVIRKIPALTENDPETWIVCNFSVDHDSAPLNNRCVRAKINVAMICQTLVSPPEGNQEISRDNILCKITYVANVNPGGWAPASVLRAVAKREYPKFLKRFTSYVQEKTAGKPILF
active: [13] -0.382
inactive: [1] 0.05 | [2] 0.083 | [3] 0.018 | [4] -0.009 | [5] 0.039 | [6] 0.005 | [7] 0.044 | [8] 0 | [9] -0.054 | [10] -0.007 | [11] -0.052 | [12] 0.017 | [14] 0.038 | [15] 0.166 | [16] 0.103 | [17] 0.005 | [18] 0.026 | [19] -0.048 | [20] -0.033

CDC42BPA isoform 6 (UniProt Q5VT25)
inactive: [1] -0.081 | [2] 0.115 | [3] -0.022 | [4] 0.008 | [5] -0.337 | [6] -0.011 | [7] 0.03 | [8] 0.073 | [9] -0.03 | [10] -0.396 | [11] -0.025 | [12] -0.09 | [14] 0.094 | [15] -0.02 | [16] -0.193 | [17] 0.043 | [18] 0.029 | [19] -0.192 | [20] 0.132
active: [13] -1.07

CCZ1 (UniProt P86791)
UniProt P86791, sequence (P86791 whole entry, looked up): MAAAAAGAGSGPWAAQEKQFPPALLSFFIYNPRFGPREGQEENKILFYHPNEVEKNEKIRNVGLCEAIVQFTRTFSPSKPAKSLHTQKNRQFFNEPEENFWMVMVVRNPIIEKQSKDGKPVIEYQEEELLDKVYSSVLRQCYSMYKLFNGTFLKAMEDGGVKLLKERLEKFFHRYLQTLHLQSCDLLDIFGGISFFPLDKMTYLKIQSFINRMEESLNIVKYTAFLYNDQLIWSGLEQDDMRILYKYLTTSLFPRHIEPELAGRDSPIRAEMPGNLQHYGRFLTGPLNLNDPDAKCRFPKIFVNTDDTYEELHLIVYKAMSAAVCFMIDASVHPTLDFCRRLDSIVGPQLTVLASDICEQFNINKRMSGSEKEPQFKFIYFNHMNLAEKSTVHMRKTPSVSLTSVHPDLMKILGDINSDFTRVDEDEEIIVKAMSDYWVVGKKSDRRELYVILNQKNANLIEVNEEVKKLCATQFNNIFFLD
active: [16] -0.287
inactive: [1] 0.027 | [2] 0.046 | [3] -0.003 | [4] 0.064 | [5] 0.034 | [6] -0.017 | [7] 0.031 | [8] 0.011 | [9] 0.016 | [10] 0.011 | [11] 0.063 | [12] -0.001 | [13] -0.039 | [14] -0.051 | [15] -0.05 | [17] 0.025 | [18] 0.012 | [19] -0.007 | [20] 0.006

C1D (UniProt Q13901)
UniProt Q13901, sequence (Q13901 whole entry, looked up): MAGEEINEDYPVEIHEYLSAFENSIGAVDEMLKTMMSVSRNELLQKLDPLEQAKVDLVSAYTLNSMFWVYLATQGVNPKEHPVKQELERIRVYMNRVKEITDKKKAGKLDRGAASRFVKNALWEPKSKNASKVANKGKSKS
inactive: [1] 0.022 | [2] -0.078 | [3] -0.01 | [4] -0.011 | [5] -0.246 | [6] 0.068 | [7] -0.071 | [8] -0.044 | [9] -0.019 | [10] -0.1 | [11] 0.013 | [12] -0.041 | [13] -0.081 | [14] 0.016 | [15] -0.047 | [16] 0.072 | [17] 0.055 | [18] -0.081 | [19] 0.084 | [20] -0.004

CRKL (UniProt P46109)
UniProt P46109, sequence (P46109 whole entry, looked up): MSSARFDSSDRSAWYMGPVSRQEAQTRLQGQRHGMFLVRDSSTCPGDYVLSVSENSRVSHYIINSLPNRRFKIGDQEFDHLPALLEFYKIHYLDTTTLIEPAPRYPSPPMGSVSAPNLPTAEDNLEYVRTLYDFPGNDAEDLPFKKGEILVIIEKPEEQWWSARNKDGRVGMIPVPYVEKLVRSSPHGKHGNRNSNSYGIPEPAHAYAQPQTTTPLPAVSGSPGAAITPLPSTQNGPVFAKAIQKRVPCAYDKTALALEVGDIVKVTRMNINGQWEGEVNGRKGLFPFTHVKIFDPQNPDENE
inactive: [1] -0.012 | [2] -0.002 | [3] 0.014 | [4] -0.02 | [5] 0.047 | [6] 0.006 | [7] -0.069 | [8] -0.017 | [9] 0.017 | [10] 0.026 | [11] 0.035 | [12] -0.102 | [14] -0.054 | [15] -0.004 | [16] 0.042 | [17] 0.057 | [18] -0.022 | [19] 0.042 | [20] -0.008
active: [13] -1.24

CA1 (UniProt P00915)
UniProt P00915, sequence (P00915 whole entry, looked up): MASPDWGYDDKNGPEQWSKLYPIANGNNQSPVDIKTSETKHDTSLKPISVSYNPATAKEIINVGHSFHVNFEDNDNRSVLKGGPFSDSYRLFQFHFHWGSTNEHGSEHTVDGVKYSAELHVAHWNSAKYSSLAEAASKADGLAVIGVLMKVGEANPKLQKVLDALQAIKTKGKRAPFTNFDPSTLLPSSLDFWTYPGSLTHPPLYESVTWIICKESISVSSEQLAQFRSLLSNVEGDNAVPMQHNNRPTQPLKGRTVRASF
inactive: [1] -0.025 | [2] 0.022 | [3] 0.03 | [4] 0.006 | [5] -0.079 | [6] 0.009 | [7] 0.064 | [8] 0.004 | [9] 0.018 | [10] 0.054 | [11] 0.068 | [12] -0.02 | [13] 0.003 | [14] 0.017 | [15] -0.031 | [16] 0.119 | [17] -0.011 | [18] -0.006 | [19] -0.019 | [20] -0.043

CDC37L1 (UniProt Q7L3B6)
UniProt Q7L3B6, sequence (Q7L3B6 whole entry, looked up): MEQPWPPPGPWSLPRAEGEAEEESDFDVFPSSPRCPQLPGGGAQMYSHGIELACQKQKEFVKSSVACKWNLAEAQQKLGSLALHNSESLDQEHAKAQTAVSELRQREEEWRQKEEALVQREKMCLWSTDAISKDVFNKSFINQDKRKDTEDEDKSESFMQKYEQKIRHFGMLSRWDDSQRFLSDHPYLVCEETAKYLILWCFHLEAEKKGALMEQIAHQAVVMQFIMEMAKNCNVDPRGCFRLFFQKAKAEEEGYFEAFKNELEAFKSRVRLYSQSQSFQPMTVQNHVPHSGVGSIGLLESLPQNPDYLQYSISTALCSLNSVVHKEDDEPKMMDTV
inactive: [1] -0.069 | [2] 0.008 | [3] -0.007 | [4] -0.035 | [5] 0.054 | [6] 0.068 | [7] 0 | [8] -0.012 | [9] 0.203 | [10] 0.357 | [11] 0.004 | [12] -0.018 | [13] -0.012 | [14] -0.059 | [15] -0.118 | [16] -0.004 | [17] 0 | [18] -0.015 | [19] 0.062 | [20] -0.281

CRK (UniProt P46108)
UniProt P46108, sequence (P46108 whole entry, looked up): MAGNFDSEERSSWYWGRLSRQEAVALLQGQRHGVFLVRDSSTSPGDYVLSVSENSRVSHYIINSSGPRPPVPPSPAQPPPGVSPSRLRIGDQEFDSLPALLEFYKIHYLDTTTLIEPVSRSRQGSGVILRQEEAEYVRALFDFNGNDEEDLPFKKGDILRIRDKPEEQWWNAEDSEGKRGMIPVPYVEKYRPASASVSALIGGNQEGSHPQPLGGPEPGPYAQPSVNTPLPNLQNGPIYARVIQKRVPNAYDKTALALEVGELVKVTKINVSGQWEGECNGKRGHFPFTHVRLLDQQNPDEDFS
active: [13] -0.887
inactive: [1] -0.022 | [2] 0.035 | [3] -0.002 | [4] -0.012 | [5] -0.011 | [6] 0.03 | [7] -0.076 | [8] 0.049 | [9] 0.016 | [10] 0.001 | [11] -0.046 | [12] -0.097 | [14] -0.013 | [15] -0.007 | [16] -0.003 | [17] 0.032 | [18] -0.037 | [19] -0.011 | [20] 0.07

CAMSAP1 isoform 3 (UniProt Q5T5Y3)
inactive: [1] -0.084 | [2] 0.023 | [3] -0.014 | [4] -0.013 | [5] 0.058 | [6] 0.007 | [7] 0.035 | [8] -0.078 | [9] -0.016 | [10] 0.006 | [11] -0.076 | [12] -0.069 | [13] -0.29 | [14] -0.031 | [15] -0.062 | [16] -0.078 | [17] 0.031 | [18] 0.121 | [19] -0.056 | [20] 0.108

CHKA (UniProt P35790)
UniProt P35790, sequence (P35790 whole entry, looked up): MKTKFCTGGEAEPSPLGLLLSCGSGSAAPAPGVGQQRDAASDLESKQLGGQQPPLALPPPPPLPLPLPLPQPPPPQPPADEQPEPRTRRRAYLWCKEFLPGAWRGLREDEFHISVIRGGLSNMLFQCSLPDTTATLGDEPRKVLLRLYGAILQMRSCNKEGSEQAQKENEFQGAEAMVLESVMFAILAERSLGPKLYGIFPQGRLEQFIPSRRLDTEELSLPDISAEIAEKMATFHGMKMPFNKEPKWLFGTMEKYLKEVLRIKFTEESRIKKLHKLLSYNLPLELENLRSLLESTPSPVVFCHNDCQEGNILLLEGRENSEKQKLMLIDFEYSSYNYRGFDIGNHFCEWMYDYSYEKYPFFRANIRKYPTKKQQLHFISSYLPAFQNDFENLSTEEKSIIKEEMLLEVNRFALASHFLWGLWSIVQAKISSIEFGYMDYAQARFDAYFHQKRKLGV
inactive: [1] 0.012 | [2] -0.008 | [3] 0.036 | [4] -0.018 | [5] 0.001 | [6] -0.119 | [7] 0.069 | [8] -0.188 | [9] 0.005 | [10] -0.021 | [11] -0.034 | [12] 0 | [13] 0.085 | [14] 0.006 | [15] 0.057 | [16] 0.113 | [17] 0.019 | [18] 0.088 | [19] -0.061 | [20] 0.079

CNDP2 (UniProt Q96KP4)
UniProt Q96KP4, sequence (Q96KP4 whole entry, looked up): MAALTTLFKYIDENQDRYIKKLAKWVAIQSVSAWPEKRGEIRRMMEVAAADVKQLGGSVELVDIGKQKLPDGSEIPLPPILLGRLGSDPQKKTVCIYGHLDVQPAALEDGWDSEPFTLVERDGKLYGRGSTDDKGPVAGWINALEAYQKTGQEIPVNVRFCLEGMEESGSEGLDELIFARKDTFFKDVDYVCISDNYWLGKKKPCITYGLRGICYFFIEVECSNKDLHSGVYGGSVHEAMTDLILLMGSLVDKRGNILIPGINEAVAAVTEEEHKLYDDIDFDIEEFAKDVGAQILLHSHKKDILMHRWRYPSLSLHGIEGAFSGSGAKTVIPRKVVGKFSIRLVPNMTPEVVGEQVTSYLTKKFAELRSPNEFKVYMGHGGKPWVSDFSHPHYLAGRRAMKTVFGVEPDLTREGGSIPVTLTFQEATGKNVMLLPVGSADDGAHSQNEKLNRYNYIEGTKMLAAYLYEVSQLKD
inactive: [1] 0.035 | [2] -0.099 | [3] 0.058 | [4] 0.022 | [5] 0.091 | [6] -0.024 | [7] 0.064 | [8] 0.058 | [9] 0.023 | [10] 0.072 | [11] 0.098 | [12] 0.002 | [13] -0.01 | [14] 0.07 | [15] -0.005 | [16] -0.011 | [17] -0.029 | [18] -0.035 | [19] -0.011 | [20] 0.042

CBX5 (UniProt P45973)
UniProt P45973, sequence (P45973 whole entry, looked up): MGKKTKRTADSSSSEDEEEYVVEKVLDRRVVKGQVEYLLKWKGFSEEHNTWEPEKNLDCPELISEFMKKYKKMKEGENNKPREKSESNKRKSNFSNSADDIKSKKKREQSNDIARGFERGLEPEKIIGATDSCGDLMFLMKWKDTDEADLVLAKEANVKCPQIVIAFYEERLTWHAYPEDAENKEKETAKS
inactive: [1] -0.018 | [2] 0.08 | [3] 0 | [4] 0.043 | [5] 0.111 | [6] 0.025 | [7] 0.003 | [8] -0.028 | [9] -0.002 | [10] -0.015 | [11] -0.076 | [12] 0.002 | [13] -0.102 | [14] -0.002 | [15] 0.056 | [16] -0.067 | [17] -0.001 | [18] -0.058 | [19] -0.024
active: [20] -0.545

C16orf58 (UniProt Q96GQ5)
UniProt Q96GQ5, sequence (Q96GQ5 whole entry, looked up): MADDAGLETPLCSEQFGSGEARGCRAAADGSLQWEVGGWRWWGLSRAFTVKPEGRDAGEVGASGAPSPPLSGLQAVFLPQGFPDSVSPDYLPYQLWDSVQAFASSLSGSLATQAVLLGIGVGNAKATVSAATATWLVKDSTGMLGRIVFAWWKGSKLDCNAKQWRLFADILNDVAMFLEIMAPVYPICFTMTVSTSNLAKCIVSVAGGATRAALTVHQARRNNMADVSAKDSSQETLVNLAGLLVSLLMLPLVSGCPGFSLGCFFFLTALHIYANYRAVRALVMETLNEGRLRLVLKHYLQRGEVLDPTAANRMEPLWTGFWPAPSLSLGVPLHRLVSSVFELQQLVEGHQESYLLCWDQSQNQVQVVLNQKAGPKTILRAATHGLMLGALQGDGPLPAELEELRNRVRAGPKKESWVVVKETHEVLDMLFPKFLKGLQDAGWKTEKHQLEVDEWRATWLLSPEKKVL
inactive: [1] 0.033 | [2] 0.01 | [3] 0.051 | [4] 0.023 | [5] 0.061 | [6] 0.042 | [7] -0.001 | [8] -0.021 | [9] 0.006 | [10] 0.036 | [11] 0.031 | [12] -0.022 | [13] 0.01 | [14] -0.017 | [15] -0.045 | [16] -0.199 | [17] 0.001 | [18] 0.005 | [19] 0.001 | [20] 0.045

CDK9 isoform 2 (UniProt P50750)
UniProt P50750, sequence (P50750 whole entry, looked up): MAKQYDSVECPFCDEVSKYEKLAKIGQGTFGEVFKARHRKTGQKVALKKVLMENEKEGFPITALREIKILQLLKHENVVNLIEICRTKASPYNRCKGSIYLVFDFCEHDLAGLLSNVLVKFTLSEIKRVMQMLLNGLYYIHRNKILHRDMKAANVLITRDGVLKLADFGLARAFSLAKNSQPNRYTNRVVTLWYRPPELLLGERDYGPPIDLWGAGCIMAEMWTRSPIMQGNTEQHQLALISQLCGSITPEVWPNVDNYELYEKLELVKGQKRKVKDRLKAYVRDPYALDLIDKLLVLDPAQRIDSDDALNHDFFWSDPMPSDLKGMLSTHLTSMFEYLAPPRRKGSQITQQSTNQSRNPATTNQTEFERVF
inactive: [1] 0.043 | [2] -0.005 | [3] -0.174 | [4] 0.024 | [5] -0.084 | [6] 0.05 | [7] 0.059 | [8] -0.076 | [9] -0.001 | [10] -0.059 | [11] -0.02 | [12] -0.017 | [13] 0.233 | [14] -0.008 | [15] 0 | [16] -0.113 | [17] 0.044 | [18] 0.157 | [19] -0.03 | [20] -0.144

CCNH (UniProt P51946)
UniProt P51946, sequence (P51946 whole entry, looked up): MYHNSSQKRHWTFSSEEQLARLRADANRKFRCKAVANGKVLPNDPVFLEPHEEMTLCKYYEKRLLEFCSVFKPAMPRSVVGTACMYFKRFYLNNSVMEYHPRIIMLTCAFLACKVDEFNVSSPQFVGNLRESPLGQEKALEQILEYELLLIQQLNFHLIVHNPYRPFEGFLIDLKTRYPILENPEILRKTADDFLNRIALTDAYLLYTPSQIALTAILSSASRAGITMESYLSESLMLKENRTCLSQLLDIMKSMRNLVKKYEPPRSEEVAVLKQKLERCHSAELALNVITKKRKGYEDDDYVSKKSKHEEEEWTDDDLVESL
active: [13] -0.24
inactive: [1] -0.022 | [2] 0.021 | [3] 0.034 | [4] -0.016 | [5] -0.045 | [6] 0.031 | [7] 0.022 | [8] -0.004 | [9] -0.011 | [10] -0.015 | [11] -0.01 | [12] -0.04 | [14] -0.04 | [15] -0.009 | [16] 0.084 | [17] -0.053 | [18] 0.022 | [19] 0.045 | [20] -0.01

CKS1B (UniProt P61024)
UniProt P61024, sequence (P61024 whole entry, looked up): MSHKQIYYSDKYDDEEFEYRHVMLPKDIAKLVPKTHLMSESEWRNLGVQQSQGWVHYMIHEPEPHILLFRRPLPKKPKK
inactive: [1] -0.014 | [2] 0 | [3] 0.028 | [4] -0.013 | [5] 0.044 | [6] 0.029 | [7] 0.11 | [8] -0.045 | [9] -0.012 | [10] 0.034 | [11] -0.011 | [12] -0.008 | [13] -0.127 | [15] 0.001 | [16] 0.027 | [17] -0.031 | [18] -0.044 | [19] 0.036 | [20] 0.054
active: [14] 0.222
